# According to ChEMBL document CHEMBL3988442, “University of Dundee, Small-Polar-MMV Screening Library” (2021):
# Values joined by “and” are separate entries in the source; they are usually repeats but may differ in a detail not shown here. Equal values may be shown once. Among all 34,000 compounds or so, about 290 (0.85%) showed an effect of 50% or more. The list comes from a sample in which strong results are over-represented; it also holds similar structures and randomly drawn compounds.
# Tested on: Plasmodium falciparum
# Experiment: Plasmodium falciparum sporozoite viability assay
# Format: functional, organism-based
# Design: scale not given: in the data most compounds retested in dose-response had high values
Compound,Percent Effect,Percent Effect (10 mM as filed; unlikely as a test dose)
Cc1ccc(NS(=O)(=O)c2cc3c(c(C(=O)O)c2)OCCO3)cc1F,6.057%,
CN(C)C(=O)CN1CC[C@]2(CN(CC3CC3)C[C@H]2c2ccccc2)C1=O.O=C(O)C(F)(F)F,2.654%,
O=C(O)C(F)(F)F.O=C([C@H]1C[C@H]2OCC[C@H]2N(CCc2ccccc2)C1)N1CCCCO1,-6.171%,
CC(C)C(=O)N(C)CC(=O)Nc1ccc(Br)cn1,14%,
CN1CCC(c2cnc(NCc3nccn3C)cn2)CC1,,45.14% and 64.85% and 67.7%
NC(=O)c1cc(C2CCCN(CCOCC3CC3)C2)n[nH]1 (stereo unspecified),-0.5536%,
COCCc1noc(CN2CCCC2Cn2nc(C)nc2C)n1 (stereo unspecified),16.37%,
CCCN1Cc2ccccc2CC1C(=O)NC (stereo unspecified),-3.834%,
CCN1CC[C@@H]2OC[C@H](C(=O)NCc3cccs3)C[C@@H]2C1,18.4%,
c1ccc(OCCN2CCC(c3cnccn3)CC2)cc1,9.194%,
NC(=O)CN1CCC2(CC1)CC(=O)c1ccc3ccccc3c1O2,,14.56% and 23.77% and 28.36%
COc1cc(CNCC(C)O)cc(Cl)c1OCc1ccc(C)cc1.Cl (stereo unspecified),-5.385%,
Cc1cc(N2CCN(c3ccc(=O)[nH]n3)CC2)nc(-c2ccncc2)n1,8.684%,
COc1cccc(-c2ccnc(C3CCNCC3)c2)c1,4.65%,
CCOc1ccc(CC(=O)N2CCCC(n3nc(C)nc3C)C2)cc1 (stereo unspecified),-2.342%,
O=C(NCc1ccccc1F)N1CCC(C2OCCO2)CC1,0.1127%,
CCc1ccc(C(=O)NCc2ccnc(N3CCN(C)CC3)c2)o1,8.293%,
O[C@H]1CN(CCCOc2ccccc2F)CC[C@@]12CCCO2,14%,
Cc1cccc(CN2C[C@@H]3[C@@H](C(=O)NCC(C)C)CCS(=O)(=O)[C@@H]3C2)c1.O=C(O)C(F)(F)F,5.351%,
CC(=O)N1CCOC(c2ccnc(N(C)C)n2)C1 (stereo unspecified),3.741%,
CCN1CC[C@@]2(C(=O)N3CCOCC3)CCN(C(=O)C(C)C)CC[C@@H]12.O=C(O)C(F)(F)F,20.75%,
Cc1ccc(Nc2nccc(C3CCCN(CC(=O)N(C)C)C3)n2)nc1 (stereo unspecified),,76.43% and 66.32% and 68.98%
CC(C)C(=O)N1CCCC(c2cncc(Oc3cccnc3)n2)C1 (stereo unspecified),-4.997%,
CC(c1ccncn1)N(C)Cc1cc2cc3c(cc2[nH]c1=O)OCO3 (stereo unspecified),,36.77% and 42.23% and 61.28%
COc1cccc(-n2c(C)cc(C(=O)NC(C)(C)C(N)=O)c2C)c1,5.357%,
CCCNC(=O)Cn1nc(C(C)C)c2cnn(C(C)(C)C)c2c1=O,-2.007%,
